The values below come from PubChem BioAssay (Tox21).

“And” between values parts separate entries of the source, which are not always exact repeats. Equal values may be shown once. Inconclusive results are not listed. Unmarked numbers belong to inactive results. The source made the active and inactive calls. Unless noted, calls come from the whole dose curve; as a rule, active = well fitted curve in the direction sought with a large enough effect in the repeat runs; inconclusive = weak or mixed curves; inactive = no such curve, though single readings can be large; an effect the other way counts as inactive or inconclusive.

Assay [1] can be described thus: qHTS assay to identify small molecule antagonists of the thyroid receptor (TR) signaling pathway - cell viability counter screen (AID 743064). Note: nearly all actives have a fitted effect of over 50% in size. Put shortly: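 GH3.TRE-Luc rat pituitary cells dosed after 4 hr plating, co-stimulated with T3 at 1 nM final, incubated 23.5 h at 37 C. Viability measured in the same wells by CellTiter-Fluor fluorescence after 30 min further at 37 C.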
(In general: In qHTS, concentration-response curves come from the screen itself.)

The nature of assay [2]: qHTS assay to identify small molecule antagonists of the thyroid receptor (TR) signaling pathway (AID 743065). Note: nearly all actives have a fitted effect of over 55% in size. Put shortly: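 GH3.TRE-Luc rat pituitary cells carrying two TR response elements driving luciferase were plated for 4 h, given compound plus 1 nM T3 (final), and incubated 23.5 h at 37 C. ONE-Glo luminescence measured reporter inhibition; CellTiter-Fluor fluorescence tracked cytotoxicity.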

For assay [3], the system named is thyroid hormone receptor (rat, GH3 cells). Kind of assay: qHTS assay to identify small molecule agonists of the thyroid receptor (TR) signaling pathway (AID 743066; calls by dose curve).
For assay [4], the target named is Estrogen receptor (Homo sapiens) (UniProt P03372). The experiment in a line: qHTS assay to identify small molecule antagonists of the estrogen receptor alpha (ER-alpha) signaling pathway (AID 743069; active = well fitted curve in the direction sought with a large enough effect in the signal ratio in the repeat runs, not every such curve was filed as active; the % refers to the signal ratio). Summed up:
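Estradiol-stimulated ER-alpha-UAS-bla HEK293 cells, 18 hr compound exposure at 37C. LiveBLAzer B/G substrate, 2 hr RT, fluorescence read.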

A short description of assay [5]: qHTS assay to identify small molecule antagonists of the estrogen receptor alpha (ER-alpha) signaling pathway - cell viability counter screen (AID 743074; calls by dose curve;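 note: HEK293 cells carrying ER-alpha-UAS-bla reporter stimulated with 17beta-estradiol; nearly all actives have a fitted effect of over 45% in size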).
In assay [6] the target is Estrogen receptor (Homo sapiens) (UniProt P03372). Kind of assay: qHTS assay to identify small molecule agonists of the estrogen receptor alpha (ER-alpha) signaling pathway (AID 743075; calls by dose curve;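 note: HEK293 GripTite cells with ER-alpha and UAS-driven beta-lactamase reporter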).
The target is the same in assay [7]. Kind of assay: qHTS assay to identify small molecule agonists of the estrogen receptor alpha (ER-alpha) signaling pathway using the BG1 cell line (AID 743079). Note: nearly all actives have a fitted effect of over 20% in size. Note: potency is the fitted concentration of half-maximal effect. The following applies: BG1Luc4E2 cells, ERE-luciferase agonist, 22 h.
Assay [8] is described as follows: qHTS assay to identify small molecule antagonists of the estrogen receptor alpha (ER-alpha) signaling pathway using the BG1 cell line (AID 743080; calls by dose curve;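 note: BG1 cells stimulated with 17beta-estradiol alongside compound; nearly all actives have a fitted effect of over 25% in size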). Summed up:
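Readout is ONE-Glo luminescence, taken 30 min at room temperature after reagent addition, preceded by a CellTiter-Fluor viability read; BG1-Luc-4E2 cells had received compound and 17beta-estradiol for 21.5 h at 37 C.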

Assay [9] in a line: qHTS assay to identify small molecule antagonists of the estrogen receptor alpha (ER-alpha) signaling pathway using the BG1 cell line - cell viability counter screen (AID 743081).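 Note: compound given together with 17beta-estradiol as the ER stimulus; nearly all actives have a fitted effect of over 45% in size.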
Assay [10] deals with Aromatase (Homo sapiens) (UniProt P11511). The experiment in a line: qHTS assay to identify aromatase inhibitors (AID 743083). Note: nearly all actives have a fitted effect of over 55% in size.
% is set by controls: 0 for no effect and ±100 for the full control effect.

Chain of Estrogen receptor (Homo sapiens) (P03372 whole entry, looked up): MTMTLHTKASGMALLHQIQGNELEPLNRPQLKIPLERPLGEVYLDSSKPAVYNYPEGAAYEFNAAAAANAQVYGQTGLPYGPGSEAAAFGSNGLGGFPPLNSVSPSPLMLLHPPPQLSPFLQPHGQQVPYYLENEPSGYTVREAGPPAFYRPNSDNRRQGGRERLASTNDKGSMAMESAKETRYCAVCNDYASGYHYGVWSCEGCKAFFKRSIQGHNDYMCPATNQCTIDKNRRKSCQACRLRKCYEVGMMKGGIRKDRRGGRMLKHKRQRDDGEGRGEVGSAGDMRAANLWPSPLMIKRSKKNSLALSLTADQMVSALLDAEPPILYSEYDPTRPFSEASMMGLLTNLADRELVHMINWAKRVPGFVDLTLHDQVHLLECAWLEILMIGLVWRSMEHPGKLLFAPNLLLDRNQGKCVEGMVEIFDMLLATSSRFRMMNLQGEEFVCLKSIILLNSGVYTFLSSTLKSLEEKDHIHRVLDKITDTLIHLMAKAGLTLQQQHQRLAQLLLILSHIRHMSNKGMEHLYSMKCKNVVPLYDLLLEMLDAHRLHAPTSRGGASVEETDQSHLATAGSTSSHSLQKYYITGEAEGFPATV
Chain of Aromatase (Homo sapiens) (P11511 whole entry, looked up): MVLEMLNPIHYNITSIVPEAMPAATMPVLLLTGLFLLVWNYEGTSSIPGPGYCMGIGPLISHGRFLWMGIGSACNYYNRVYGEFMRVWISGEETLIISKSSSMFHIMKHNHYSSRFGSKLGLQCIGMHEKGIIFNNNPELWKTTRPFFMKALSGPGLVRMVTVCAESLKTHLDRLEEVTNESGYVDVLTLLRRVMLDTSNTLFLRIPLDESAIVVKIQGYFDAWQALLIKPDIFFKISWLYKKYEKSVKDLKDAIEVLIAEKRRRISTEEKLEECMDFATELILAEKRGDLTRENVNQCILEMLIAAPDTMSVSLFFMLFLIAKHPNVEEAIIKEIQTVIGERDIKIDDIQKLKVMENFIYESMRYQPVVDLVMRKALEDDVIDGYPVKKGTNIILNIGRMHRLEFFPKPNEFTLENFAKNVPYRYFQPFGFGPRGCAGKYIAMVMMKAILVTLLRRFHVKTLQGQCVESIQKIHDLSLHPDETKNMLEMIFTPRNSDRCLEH

With `CS(=O)(=O)c1cc(C(F)(F)F)ccc1C(=O)c1cnoc1C1CC1`, the Potency entry in assay [1], in [2], in [3], in assay [4], in [6] and in assay [8] was “inactive” each time. For the same compound, the Potency result in assay [9] and in [10] was “inactive” each time. Moreover, the outcome in assay [5] was inactive. The activation in assay [7] (at 70.3 µM (top of the series)) is 0.699%.
Take `CC(C)NCC(O)c1ccc(N)c(C#N)c1` (stereo not drawn): the Potency entry in [1], in assay [2], in assay [3], in [4], in assay [6] and in [8] was “inactive” each time. For the same compound, the Potency result in [9] and in [10] was “inactive” each time. The outcome in assay [5] was inactive. Also, the activation in assay [7] (at 70.3 µM (top of the series)) was -15.4%.
Consider `CCN(Cc1ccc(Cl)nc1)/C(=C/[N+](=O)[O-])NC`, for which the Potency result in assay [1], in [2], in assay [3], in assay [4], in assay [6] and in [8] was “inactive” each time. For the same compound, the Potency result in assay [9] and in assay [10] was “inactive” in each case. In addition, the outcome in assay [5] was inactive. The activation in assay [7] (at 70.3 µM (top of the series)) is 1.15%.
Consider `C[C@@H]1CN(C2CCC(C#N)(c3ccc(F)cc3)CC2)CC[C@]1(C(=O)O)c1ccccc1` (stereo partly drawn), for which the Potency entry in assay [1], in assay [2], in [3], in [4], in assay [6] and in assay [8] was “inactive” throughout. Besides, the Potency result in [9] and in assay [10] was “inactive” throughout. The call in assay [5] was inactive. Besides, the activation in assay [7] (at 32.5 µM (top of the series)) was -0.22%.
Turning to `O=C(O)c1ccc2[nH]cc(CCCCN3CC=C(c4ccccc4)CC3)c2c1`, the Potency result in assay [1], in [2], in assay [3], in assay [4], in assay [6] and in assay [8] was “inactive” throughout. For the same compound, the Potency entry in [9] and in assay [10] was “inactive” throughout. In addition, the result in [5] was inactive. The activation in [7] (at 70.3 µM (top of the series)) was -2.02%.
Consider `C=C(C)[C@@H]1CC=C(C=O)CC1`, for which the Potency entry in assay [1], in [2], in assay [3], in assay [4], in [6] and in [8] was “inactive” each time. Moreover, the Potency entry in assay [9] and in [10] was “inactive” throughout. The compound was called inactive in assay [5]. In [7] (at 70.3 µM (top of the series)), the activation is 3.7%.
As to `COc1ncc(F)c2nc(S(=O)(=O)Nc3c(F)cccc3F)nn12`, the Potency result in assay [1], in [2], in assay [3], in [4], in assay [6] and in assay [8] was “inactive” throughout. In addition, the Potency entry in assay [9] and in [10] was “inactive” each time. Further, in assay [5], the result was inactive. Further, the activation in [7] (at 70.3 µM (top of the series)) was -3.47%.
Regarding `[O]=[Cd]`, the Potency entry in [1], in assay [2], in [3], in [4], in assay [6] and in assay [8] was “inactive” throughout. Besides, the Potency entry in assay [9] and in [10] was “inactive” each time. Further, the compound was classed as inactive in assay [5]. Moreover, the activation in assay [7] (at 70.3 µM (top of the series)) was -13.8% and 18.3%.
With `[Cl][Sn]([Cl])([Cl])[Cl]`, the Potency entry in assay [1], in [2], in [3], in assay [4], in [6] and in [8] was “inactive” in each case. Besides, the Potency result in assay [9] and in assay [10] was “inactive” in each case. For the same compound, the compound was called inactive in assay [5]. Moreover, the activation in assay [7] (at 95 µM (top of the series)) is -3.53%.
`CCOc1nc(C(Cl)(Cl)Cl)ns1`: the Potency entry in [1], in [2], in assay [3], in [4], in [6] and in assay [8] was “inactive” throughout. Besides, the Potency entry in assay [9] and in assay [10] was “inactive” throughout. Moreover, in assay [5], the result was inactive. Moreover, the activation in [7] (at 70.3 µM (top of the series)) was 4.23%.
For `N#CCBr`, the Potency result in assay [1], in assay [2], in assay [3], in [4], in [6] and in assay [8] was “inactive” each time. The Potency entry in assay [9] and in [10] was “inactive” each time. Also, in assay [5], the call was inactive. In addition, in [7] (at 95 µM (top of the series)), the activation was 0.199%.
On to `Cc1cccc(C#N)c1`, for which the Potency result in assay [1], in assay [2], in assay [3], in assay [4], in assay [6] and in [8] was “inactive” each time. The Potency entry in assay [9] and in assay [10] was “inactive” in each case. For the same compound, the outcome in [5] was inactive. Besides, the Potency in assay [7] is 68.2 µM (active).
As for `O=NN1CCN(N=O)CC1`, the Potency result in assay [1], in assay [2], in assay [3], in assay [4], in assay [6] and in assay [8] was “inactive” throughout. For the same compound, the Potency result in assay [9] and in assay [10] was “inactive” throughout. Also, the outcome in assay [5] was inactive. Further, the activation in [7] (at 70.3 µM (top of the series)) was 9.64%.
As for `CCCCc1ccc(O)cc1`, the Potency entry in assay [1], in assay [2], in [3], in assay [4], in [6] and in [8] was “inactive” each time. The Potency entry in assay [9] was “inactive”. In addition, the compound was classed as inactive in assay [5]. For the same compound, the activation in assay [7] (at 70.3 µM (top of the series)) was 12.6%.
As to `COc1cc(OC)nc(NC(=O)NS(=O)(=O)c2ncccc2C(=O)N(C)C)n1`, the Potency entry in assay [1], in assay [2], in assay [3], in assay [4], in [6] and in assay [8] was “inactive” in each case. Moreover, the Potency result in [9] and in assay [10] was “inactive” throughout. In [5], the outcome was inactive. Moreover, in assay [7] (at 70.3 µM (top of the series)), the activation is 9.83%.
In the case of `CCC/C(=N\OCC)C1=C(O)CC(CC(C)SCC)CC1=O` (stereo not drawn), the Potency result in assay [1], in assay [2], in [3], in [4], in assay [6] and in assay [8] was “inactive” in each case. Also, the Potency entry in assay [9] and in assay [10] was “inactive” in each case. In addition, in assay [5], the compound was classed as inactive. Further, in [7] (at 95 µM (top of the series)), the activation is -1.67%.
Consider `CCN(CC)C(C)C(=O)c1ccccc1` (stereo not drawn), for which the Potency result in [1], in [2], in assay [3], in [4], in [6] and in assay [8] was “inactive” in each case. In addition, the Potency entry in assay [9] and in [10] was “inactive” in each case. Moreover, the outcome in assay [5] was inactive. For the same compound, the activation in assay [7] (at 70.3 µM (top of the series)) was 0.375%.
`COC(=O)C(c1ccccc1)C1CCCCN1` (stereo not drawn): the Potency entry in assay [1], in assay [2], in assay [3], in assay [4], in assay [6] and in assay [8] was “inactive” each time. The Potency entry in assay [9] and in [10] was “inactive” in each case. Further, the result in [5] was inactive. Besides, the activation in assay [7] (at 70.3 µM (top of the series)) is 2.44% and -6.09%.
On to `Cc1nnc2n1-c1sc(CCC(=O)N3CCOCC3)cc1C(c1ccccc1Cl)=NC2`, for which the Potency entry in assay [1], in [2], in assay [3], in assay [4], in assay [6] and in [8] was “inactive” each time. Besides, the Potency entry in [9] and in assay [10] was “inactive” in each case. In [5], the outcome was inactive. In addition, the activation in assay [7] (at 70.3 µM (top of the series)) was -7.93% and -17.7%.
`CCOP(=S)(OCC)Oc1nc(Cl)n(C(C)C)n1`: the Potency entry in assay [1], in assay [2], in [3], in assay [4], in assay [6] and in assay [8] was “inactive” throughout. Also, the Potency entry in assay [9] and in [10] was “inactive” throughout. The compound was called inactive in assay [5]. Besides, the activation in assay [7] (at 70.3 µM (top of the series)) was 5.59%.
For the compound `OCCBr`, the Potency result in [1], in assay [2], in [3], in [4], in assay [6] and in [8] was “inactive” throughout. Also, the Potency entry in assay [9] and in [10] was “inactive” throughout. Also, in [5], the compound was classed as inactive. Besides, the activation in assay [7] (at 70.3 µM (top of the series)) is 6.61%.
On to `OC(Cn1cncn1)(c1ccc(F)cc1)c1ccccc1F` (stereo not drawn), for which the Potency entry in [1], in assay [2], in [3], in assay [4], in assay [6] and in [8] was “inactive” each time. In addition, the Potency result in assay [9] is “inactive”. Also, in assay [5], the result was inactive. Also, the activation in [7] (at 70.3 µM (top of the series)) is -1%.
As to `O=C(CCCN1CCC(n2c(=O)[nH]c3ccccc32)CC1)c1ccc(F)cc1`, the Potency entry in [1], in [2], in assay [3], in [4], in assay [6] and in assay [8] was “inactive” in each case. In addition, the Potency entry in [9] and in assay [10] was “inactive” each time. For the same compound, the compound was classed as inactive in assay [5]. In [7] (at 32.5 µM (top of the series)), the activation is -6.79%.
